Screens as filed in PubChem BioAssay.
CYP2C19 activ = human CYP2C19 activators, primary screen, biochemical, luminescence; Cytochrome P450 2C19 (Homo sapiens), P33261; recombinant CYP2C19, luciferin-H EGE luminescence; hits give high values; 0 = fully inhibited enzyme, 1 = untreated enzyme; activation factor at 5 µM; 96,000 tested, under 10 active;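 active = activation factor of at least 2 at 5 µM in the primary screen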
Target sequence (P33261 whole entry, looked up): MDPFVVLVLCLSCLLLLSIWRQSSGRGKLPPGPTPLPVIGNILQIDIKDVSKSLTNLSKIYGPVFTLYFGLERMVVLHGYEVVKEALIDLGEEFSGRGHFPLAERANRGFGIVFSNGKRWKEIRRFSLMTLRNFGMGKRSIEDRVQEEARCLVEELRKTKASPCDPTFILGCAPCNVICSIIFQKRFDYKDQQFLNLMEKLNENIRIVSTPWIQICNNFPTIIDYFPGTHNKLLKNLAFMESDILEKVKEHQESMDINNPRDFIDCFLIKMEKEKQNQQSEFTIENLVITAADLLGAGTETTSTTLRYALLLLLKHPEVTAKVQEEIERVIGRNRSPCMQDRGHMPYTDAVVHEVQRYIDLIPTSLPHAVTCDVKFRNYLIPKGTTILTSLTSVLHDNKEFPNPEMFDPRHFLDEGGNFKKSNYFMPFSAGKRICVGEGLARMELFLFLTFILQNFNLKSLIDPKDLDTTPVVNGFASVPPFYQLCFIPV
CYP2C9 activ = human CYP2C9 activators, primary screen, biochemical, luminescence | AID 1024, 2008 | actives 1.4% (n = 96,000) | recombinant CYP2C9, luciferin-H conversion; hits give high values; factor 1 = untreated enzyme, 0 = blocked | activation factor at 5 µM | Cytochrome P450 2C9 (Homo sapiens), P11712;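 active = activation factor of 2 or more for CYP2C9 at a 5 µM dose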
CYP2C9 inhib = blockers of cytochrome P450 2C9 activity – biochemical, luminescence, ADME assay, primary screen | actives 20% (n = 96,000) | inhibition, % at 5 µM | CYP2C9 Supersomes, luciferin-H conversion | P11712;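 active = blocking of liver enzyme CYP2C9 beyond about 50% at 5 µM, limit read from the data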
Measles CPE = compounds protecting cells from measles virus cytopathic effect, primary screen, measles RdRp inhibitor project, single point, MLSMR library, absorbance; actives 1.5% (n = 140,000); Measles virus-infected cells, CPE protection; AID 841, 2007; protection (pct of control), % at 4 µM; in the data active = protection mostly above about 24%, no sharp cut-off; inactive = mostly below about 26%
CYP2C19 inh = blockers of cytochrome P450 2C19 activity – biochemical, luminescence, ADME assay, primary screen. CYP2C19 Supersomes, luciferin-H EGE luminescence, 30 min. inhibition, % at 5 µM. actives 21% (n = 96,000). AID 778, 2007;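 active = CYP2C19 inhibition above a set limit at 5 µM in the primary screen, cut at about 50% in these data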
Large screens that a line does not name were inactive. This is a sample that favours compounds with a hit; in the whole collection about 22% have one here.

CCCCCOc1ccc(C(=O)NC(C(=O)O)C(C)C)cc1 (centres undefined)	none
Cc1cc(NC(=O)CN2CCC(n3nnc4cc(C(F)(F)F)ccc43)CC2)no1	CYP2C9 inhib 86, CYP2C19 inh 78
Cc1ccc(-c2nnc3ccc(SCC(=O)N4CCc5ccccc54)nn23)cc1	CYP2C9 inhib 100
Cc1ccc(N(C(=O)c2ccc3c(c2)OCO3)C2C=CS(=O)(=O)C2)cc1 (centres undefined)	none
Cc1ccc(NC(=O)O/N=C2\CCCCC2c2ccc([N+](=O)[O-])cc2[N+](=O)[O-])cc1 (centres undefined)	CYP2C9 inhib 82
CS(=O)(=O)Nc1ccccc1C(=O)NCc1ccco1	none
Cc1cccc(OCC(=O)Nc2cccc(C(=O)Nc3ccccc3C(=O)O)c2)c1	none (no result: CYP2C19 activ, CYP2C9 activ, CYP2C9 inhib, CYP2C19 inh)
CN(C)CCNc1oc(-c2ccccc2F)nc1C#N	none
Cc1onc(-c2ccccc2Cl)c1C(=O)Nc1sc2c(c1C#N)CCC2	CYP2C9 inhib 100, CYP2C19 inh 98
OCCN(Cc1ccccc1)Cc1ccc(Cl)cc1Cl	CYP2C9 inhib 57, CYP2C19 inh 95
COc1ccc(-c2nn(C)c(=O)c3ccccc23)cc1NC(=O)Cn1nc(-c2ccccc2)c2ccccc2c1=O	CYP2C9 inhib 72
Cn1ncc(Cl)c1C(=O)Nc1ccc(Cl)cn1	Measles CPE 28 (no result: CYP2C19 activ, CYP2C9 activ, CYP2C9 inhib, CYP2C19 inh)
O=C(Nc1ccc([N+](=O)[O-])cn1)c1ccc(Br)o1	none (no result: CYP2C19 activ, CYP2C9 activ, CYP2C9 inhib, CYP2C19 inh)
Cc1cccc(-n2nc([N+](=O)[O-])c(=NCc3cccnc3)n2O)c1	CYP2C19 inh 60
O=C1CC(=C(c2ccccc2)c2ccccc2)C(=O)N1CCCCN1CCN(c2cccc(Cl)c2)CC1	CYP2C9 inhib 65.5
O=C(CC(SCCO)c1ccc2c(c1)OCO2)c1ccco1 (centres undefined)	CYP2C9 inhib 72, CYP2C19 inh 98
CS(=O)(=O)NCCSCc1ccco1	none
N#CC1=C(N)Oc2n[nH]c(-c3cccs3)c2C1c1cccs1 (centres undefined)	none
C/C(=N/NC(=O)C1CCN(S(=O)(=O)c2ccc(C)cc2)CC1)c1cccc([N+](=O)[O-])c1	none (no result: CYP2C19 activ, CYP2C9 activ, CYP2C9 inhib, CYP2C19 inh)
CCOC(=O)c1c(NC(=O)Cn2nnc(-c3ccc(Cl)cc3)n2)sc(C)c1C	none
Clc1cccc(Cl)c1CO/N=C/c1c(-c2ccccc2)nc2n1CCS2	CYP2C9 inhib 73
CN(c1ccc(C(=O)N2CCN(Cc3ccc4c(c3)OCO4)CC2)cc1)S(=O)(=O)c1ccccc1	CYP2C9 inhib 94, CYP2C19 inh 79
CN(C)c1ccc(N/C=C/C(=O)c2ccc(F)cc2)cc1	CYP2C19 inh 69.2
CC1Cc2nc(SCC(=O)Nc3ccc(F)cc3)n(C)c(=O)c2S1 (centres undefined)	CYP2C9 inhib 64.4
Cn1c(C(=O)N2CCN(Cc3ccc4c(c3)OCO4)CC2)cc2sccc21	CYP2C19 inh 70.0
CC(=O)C1=C(O)C(=O)N(c2cccnc2)C1c1ccc(Cl)cc1 (centres undefined)	none
COc1ccc(C(c2nnnn2C2CCCC2)N2CCC(C)CC2)c(OC)c1 (centres undefined)	none
COC(=O)CSCc1nc2ccccc2[nH]c1=O	none (no result: CYP2C19 activ, CYP2C9 activ, CYP2C9 inhib, CYP2C19 inh)
Cc1cccc(C)c1NC(=O)C1(N(Cc2ccco2)C(=O)CC2NC(=O)NC2=O)CCCC1 (centres undefined)	none
COc1ccccc1CC1(C)NC(=O)N(CC(=O)Nc2cc(C)on2)C1=O (centres undefined)	none
COCC(COCCCNC(=O)Nc1ccc(Br)cc1)OC (centres undefined)	none
N#CC1=C(N)Oc2n[nH]c(-c3ccccc3)c2C1c1ccncc1 (centres undefined)	CYP2C9 inhib 89, CYP2C19 inh 85
O=C(COC(=O)c1ccc[nH]c1=O)NCC1CCCO1 (centres undefined)	none (no result: CYP2C19 activ, CYP2C9 activ, CYP2C9 inhib, CYP2C19 inh)
CCc1nc(N)c(C#N)c(-c2ccccc2OC)c1C	CYP2C19 inh 70
O=C(CCc1ccc(S(=O)(=O)N2CCOCC2)cc1)Nc1nccs1	none
O=C(Nc1cc(C(F)(F)F)ccc1N1CCOCC1)c1c(F)c(F)c(F)c(F)c1F	none
CCCNC(=O)c1ccc(Cn2c(=S)[nH]c3c([nH]c4ccc(OC)cc43)c2=O)cc1	none (no result: CYP2C19 activ, CYP2C9 activ, CYP2C9 inhib, CYP2C19 inh)
CC(C)(C)[C@]1(O)CCN2C[C@H]3c4ccccc4CCc4cccc(c43)[C@@H]2C1	none (no result: CYP2C19 activ, CYP2C9 activ, CYP2C9 inhib, CYP2C19 inh)
Cc1ccccc1N1CCN(Cc2c(C#N)c3ccccc3n2C)CC1	CYP2C19 inh 67
Cc1cc(S(=O)(=O)NCCc2ccccc2)c(C)s1	none
COCC(=O)Nc1nc(-c2ccccc2)ns1	none (no result: CYP2C19 activ, CYP2C9 activ, CYP2C9 inhib, CYP2C19 inh)
CCCCNS(=O)(=O)c1ccc2nc(SCC(=O)Nc3sccc3C#N)[nH]c2c1	CYP2C9 inhib 97.4, CYP2C19 inh 68.6
CN(C(=O)COC(=O)c1ccc(NS(=O)(=O)c2cccs2)cc1)C1CCCCC1	none (no result: CYP2C19 activ, CYP2C9 activ, CYP2C9 inhib, CYP2C19 inh)
O=C1CC(c2ccco2)CC2=C1C(c1ccccc1)n1nc(C(F)(F)F)nc1N2 (centres undefined)	CYP2C9 inhib 62
N#CC1=C(N)SC(N)=C(C#N)C1c1ccnc2ccccc12	CYP2C9 inhib 70
O=C(c1ccc(Cl)cc1)C1C2C(=O)N(c3ccccc3)C(=O)C2C2CCCN21 (centres undefined)	CYP2C9 inhib 78, CYP2C19 inh 79
CCCCN(CCCNc1ncnc2nc[nH]c12)c1ccccc1	CYP2C9 inhib 56.0
Cc1oc(-c2ccc(Cl)cc2)nc1CN1CCC(C(=O)N2CCc3ccccc3C2)CC1	CYP2C19 inh 90
Cc1ccc(CNc2ccc(CNc3ncn[nH]3)cc2)cc1	CYP2C9 inhib 63, CYP2C19 inh 77
CC(=O)N1N=C(c2ccc(Br)cc2)OC1(C)CC(=O)Nc1ccccc1 (centres undefined)	none (no result: CYP2C19 activ, CYP2C9 activ, CYP2C9 inhib, CYP2C19 inh)
COc1cccc(NC(=O)CSc2nc3c(c(=O)n2C)SC(C)C3)c1 (centres undefined)	CYP2C9 inhib 75.4, CYP2C19 inh 93.2
COCCCNC(=O)c1c(N)n(/N=C/c2ccccn2)c2nc3ccccc3nc12	CYP2C9 inhib 52.2
NC(=O)c1ccc(-n2nnnc2SCc2ccccc2)cc1	CYP2C19 inh 87
CCOC(=O)C1=NN(C(=O)Nc2cccc(C(F)(F)F)c2)C2C(=O)N(c3cccc(C(F)(F)F)c3)C(=O)C12 (centres undefined)	none
Cc1ccnc(NS(=O)(=O)c2ccc(N)cc2)n1	none
O=C(CN1CCN(Cc2ccccc2Cl)C1=O)NC1CCCCCCC1	CYP2C19 inh 72
COc1cccc(C2=N/C(=C\N(C)C)C(=O)O2)c1	CYP2C19 inh 63
O=C(NC1CCCC1)C(c1ccccn1)N(C(=O)c1csnn1)C1CC1 (centres undefined)	Measles CPE 86
Cn1c(SCc2ccccc2Cl)nc(C(F)(F)F)cc1=O	none
Cc1nn(-c2ccccc2)c2nc(-c3ccncc3)cc(C(=O)NCc3ccco3)c12	CYP2C9 inhib 93.7, CYP2C19 inh 91.1
CCOc1ccc(S(=O)(=O)Nc2ccccc2C(=O)NCc2ccco2)cc1	CYP2C9 inhib 70, CYP2C19 inh 100
CC(=O)Nc1ccc(S(=O)(=O)NNC(=O)c2ccc(C)cc2)cc1	CYP2C19 inh 53
CC(=O)c1cc(C#N)c(Oc2cccc(C(F)(F)F)c2)nc1C	none
O=C1C2CC=C(Cl)CC2C(=O)N1CN(Cc1ccco1)CN1C(=O)C2CC=C(Cl)CC2C1=O (centres undefined)	none
CC(=O)N1N=C(c2ccncc2)OC12CCCCC2	CYP2C9 inhib 55, CYP2C19 inh 88
